WRN inhibitor: inhibitors of human WRN helicase. Q14191. WRN helicase unwinding, fluorescent forked duplex, kinetic. Potency, µM (series often up to 114 µM), inactives show top-dose activity change, negative = inhibition, usual class: inhibitors. 0.46% of 360,000 active; also: % is scaled to controls: 0 for no effect and ±100 for the full control effect; nearly all actives have a fitted effect of over 55% in size
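Fluorescence dequenching readout, ex 525 nm/em 598 nm, kinetic mode: forked duplex DNA (100 nM final) with adjacent fluorophore and quencher unwound by WRN (20 nM final) with 2 mM ATP. Compound preincubation 15 min, room temperature.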
FEN1 inh: human FEN1 inhibition | Recombinant FEN1 flap cleavage, fluorescence, 15 min | Potency, µM (highest dose often 114 µM), without a hit: top-dose activity change, negative = inhibition, hits mostly inhibitors | 0.35% of 390,000 active | P39748; also: % is scaled to controls: 0 for no effect and ±100 for the full control effect; nearly all actives have a fitted effect of over 65% in size
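Compounds are tested as a concentration series against 10 nM FEN1; after a 15 min room-temperature preincubation, 50 nM substrate starts cleavage, with plate reads at 0 and 15 min. Normalized responses are fitted by a Hill equation.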
Pol eta inh: inhibitors of human DNA polymerase eta; recombinant Pol eta, fluorescent DNA replication assay; Potency, µM (titrated, usually from 114 µM), for the others: at the top dose activity change, negative = inhibition, most hits filed as inhibitors; 1.2% of 390,000 active; also: % is scaled to controls: 0 for no effect and ±100 for the full control effect
Target sequence (Q9Y253 whole entry, looked up): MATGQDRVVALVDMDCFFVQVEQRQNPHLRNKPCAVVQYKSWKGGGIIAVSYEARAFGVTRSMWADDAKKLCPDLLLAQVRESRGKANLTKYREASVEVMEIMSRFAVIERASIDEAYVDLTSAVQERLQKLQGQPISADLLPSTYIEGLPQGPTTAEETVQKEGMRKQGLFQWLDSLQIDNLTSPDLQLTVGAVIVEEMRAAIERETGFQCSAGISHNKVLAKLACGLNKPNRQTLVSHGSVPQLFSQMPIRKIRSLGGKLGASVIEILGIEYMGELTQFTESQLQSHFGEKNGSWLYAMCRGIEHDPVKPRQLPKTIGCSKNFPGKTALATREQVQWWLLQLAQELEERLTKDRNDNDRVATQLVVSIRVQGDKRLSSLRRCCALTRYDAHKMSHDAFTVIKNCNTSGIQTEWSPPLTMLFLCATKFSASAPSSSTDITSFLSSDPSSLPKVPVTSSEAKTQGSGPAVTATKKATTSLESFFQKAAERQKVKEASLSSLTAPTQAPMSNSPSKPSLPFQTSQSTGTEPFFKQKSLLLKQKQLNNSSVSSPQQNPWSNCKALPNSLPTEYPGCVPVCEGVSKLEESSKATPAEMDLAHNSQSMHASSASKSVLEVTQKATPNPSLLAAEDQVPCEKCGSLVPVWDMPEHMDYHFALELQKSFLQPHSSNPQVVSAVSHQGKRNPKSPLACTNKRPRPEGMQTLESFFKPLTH
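Pol eta (10 nM) was preincubated with compounds for 15 min at room temperature, after which fluorescent replication substrate (50 nM final) was added to start the reaction. Fluorescence was read kinetically at 0 and 10 min.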
POLI inh: DNA polymerase iota (human) inhibition | Pol iota fluorescent replication assay, 10 min | Potency, µM (top dose mostly 115 µM), for the others: at the top dose activity, negative = inhibition, usual class: inhibitors | 1% of 390,000 active | AID 588590
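Fluorescent replication assay read twice, at 0 min and 10 min after adding 50 nM (final) substrate. Enzyme (10 nM) and compounds were first incubated 15 min at room temperature; enzyme-free buffer wells were negative controls.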
Pol beta inh: inhibitors of human DNA polymerase beta; P06746; 1.3% of 340,000 active; Pol beta primer extension/strand displacement, fluorescence kinetic; AID 485314; Potency, µM (top dose mostly 114 µM), without a hit: at the top dose activity change, negative = inhibition, hits mostly inhibitors; also: % is scaled to controls: 0 for no effect and ±100 for the full control effect
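Curves were derived by four-parameter Hill fits of normalized qHTS data. The kinetic fluorescent primer-extension read was taken at 0 and 10 min after 50 nM substrate, following a 15 min room-temperature preincubation of 10 nM enzyme with compounds.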
POLK inh: blocks human DNA polymerase kappa activity. purified Pol kappa, fluorescent DNA synthesis assay, 10 min. Potency, µM (doses to about 107 µM), for inactives: at the highest dose activity, negative = inhibition, usual class: inhibitors. 0.53% of 400,000 active. AID 588579; also: % is scaled to controls: 0 for no effect and ±100 for the full control effect
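Enzyme at 10 nM met test compounds for 15 min at room temperature. Substrate addition (50 nM final) began the reaction, which was monitored by fluorescence at 0 and 10 min.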
Active calls of the source: *; [ ] = another dose, or the depositor's remark. Rows were chosen to be rich in hits. Some 2.4% of all compounds tested hit in one or more screens of this group. Calls follow the shape of the dose curve; as a rule, active = well fitted curve in the direction sought with a large enough effect; inconclusive = small, poorly fitted or top-dose-only effect, or another doubt; inactive = no such curve, though single readings can be large; an effect the other way counts as inactive or inconclusive. Potency is read from the fitted curve at half-maximal effect.

Results for Cc1c(-n2cc(C(=O)c3cc(F)ccc3O)cc(C#N)c2=O)c(=O)n(-c2ccccc2)n1C ?
WRN inhibitor: -23%; FEN1 inh: -6%; Pol eta inh: 6%; POLI inh: 74%; Pol beta inh: 3%; POLK inh: -2%

Results for CCN1C(=O)c2cccc3c(Cl)ccc(c23)C1=O ?
WRN inhibitor: -4%; FEN1 inh: -1%; Pol eta inh: 3%; POLI inh: 109%; Pol beta inh: 12%; POLK inh: 5%

Results for O=C(COc1ccc(Cl)cc1)OCC(=O)N1CCCCCC1 ?
WRN inhibitor: 0%; FEN1 inh: 0%; Pol eta inh: -3%; POLI inh: 2%; Pol beta inh: 35µM*; POLK inh: 4%

Results for CCc1ccc(CNc2ccc3c(c2)ncn3CC)cc1 ?
WRN inhibitor: -9%; FEN1 inh: -2%; Pol eta inh: -16%; POLI inh: 158%; Pol beta inh: 0%; POLK inh: -16%

What do the screens show for `C/C(=N\NC(=O)c1ccc(N2CCCC2=O)cc1)c1ccc(O)cc1O`?
WRN inhibitor: -10%[11.6 µM]; FEN1 inh: 20%; Pol eta inh: -4%; POLI inh: 45µM*; Pol beta inh: -2%; POLK inh: -21%

What do the screens show for `O=C(O)CCc1ccc(-c2cccs2)o1`?
WRN inhibitor: inconclusive; FEN1 inh: -16%; Pol eta inh: 45µM*; POLI inh: 40µM*; Pol beta inh: -21%; POLK inh: inconclusive

What do the screens show for `CCOC(=O)C1CCN(c2cc3c(cc2NC(=O)c2ccccc2)n(C)c(=O)n3C)CC1`?
WRN inhibitor: 0%; FEN1 inh: 12%; Pol eta inh: -10%; POLI inh: 34%; Pol beta inh: 5%; POLK inh: 11%

Results for COC(=O)c1c(NC(=O)c2ccoc2C)sc2c1CCC2 ?
WRN inhibitor: -17%; FEN1 inh: -8%; Pol eta inh: inconclusive; POLI inh: inconclusive; Pol beta inh: 22µM*; POLK inh: inconclusive

How did Cc1ccnc2c(Cl)c(Cl)ccc12 do in these assays?
FEN1 inh: -8%; POLI inh: 19%; POLK inh: -2%

What do the screens show for `Cc1ccc(NC(=O)c2cnn3c(C(F)F)cc(-c4ccccc4)nc23)cc1F`?
FEN1 inh: 14%; Pol eta inh: -7%; POLI inh: -3%; Pol beta inh: -24%; POLK inh: -10%

How did COc1cc(/C=N/n2c(-c3n[nH]c4c3CCC4)n[nH]c2=S)cc(OC)c1O do in these assays?
WRN inhibitor: -12%; FEN1 inh: 5%; Pol eta inh: -9%; POLI inh: 42%; Pol beta inh: 8%; POLK inh: 5%

How did CC(C)(C)c1ccc(-c2nc(SCCOc3ccc(Cl)cc3)n3[nH]c(=O)cc3n2)cc1 do in these assays?
FEN1 inh: -17%; Pol eta inh: 50µM*; POLI inh: 11%; Pol beta inh: inconclusive; POLK inh: -19%

What do the screens show for `Cc1nc(S/C(=C\c2ccc(OCc3ccccc3Cl)cc2)C(=O)O)n[nH]1`?
WRN inhibitor: -13%[57.1 µM]; FEN1 inh: 5%; Pol eta inh: 32µM*; POLI inh: inconclusive; Pol beta inh: 1%; POLK inh: 6%

How did COc1ccc(-n2nc3c(N4CCC(C(=O)NCc5cccc(C)c5)CC4)nnc(C)c3c2C)cc1 do in these assays?
WRN inhibitor: 2%; FEN1 inh: 27%; Pol eta inh: -13%; POLI inh: inconclusive; Pol beta inh: inconclusive; POLK inh: -19%

Results for Oc1cc(NCCc2cccnc2)cc2cccnc12 ?
FEN1 inh: 1%; Pol eta inh: -5%; POLI inh: 35µM*; POLK inh: -27%

Results for COc1cc(C(=O)N/N=C/c2cc([N+](=O)[O-])cs2)cc(OC)c1OC ?
WRN inhibitor: -5%; FEN1 inh: -10%; Pol eta inh: -13%; POLI inh: -2%; Pol beta inh: 0%; POLK inh: -1%

How did C=Cc1c(C)/c2[n-]/c1=C\c1[n-]c(c(CC)c1C)/C=c1\[n-]c3c(c1C)C(=O)C(C(=O)[O-])C=3c1[n-]c(c(C)c1CCC(=O)[O-])\C=2.[Cu].[Na+].[Na+] (configuration not stated) do in these assays?
POLK inh: 0.89µM*

What do the screens show for `Cn1c2ccccc2n2c(=O)cc(-c3ccccc3)c(C#N)c12`?
WRN inhibitor: inconclusive; FEN1 inh: 1%; Pol eta inh: -1%; POLI inh: 97%; Pol beta inh: 45µM*; POLK inh: -7%

What do the screens show for `COCc1cc(C)nc(N/N=C/c2ccc(-c3ccc(C(=O)O)c(Cl)c3)o2)c1C#N`?
Pol beta inh: 22µM*

Results for Oc1ccc(/C=N/N(c2ccccc2)c2ccccc2)c(O)c1O ?
Pol beta inh: 5µM*

How did O=C(CNC(=O)c1cccc(-n2cccc2)c1)Nc1ccccc1Br do in these assays?
WRN inhibitor: -23%; Pol eta inh: 32µM*

Results for CCc1nn(CC(=O)NCc2cccc(OC)c2OC)c(=O)c2cc3occc3n12 ?
FEN1 inh: -9%; POLI inh: 22%; Pol beta inh: 5%; POLK inh: 6%

Results for CC[C@H](C)/C=C/C1=CC2=C(Cl)C(=O)[C@@]3(C)OC(=O)C(C(=O)[C@H](C)[C@@H](C)O)=C3C2=CO1 ?
WRN inhibitor: inconclusive; FEN1 inh: inconclusive; Pol eta inh: 18µM*; POLI inh: inconclusive; POLK inh: inconclusive

What do the screens show for `CC1=C(C(=O)Nc2ccccc2C)C(c2cccs2)n2nc(SCc3ccccc3)nc2N1` (configuration not stated)?
FEN1 inh: -5%; Pol eta inh: 2%; POLI inh: 27%; Pol beta inh: 2%; POLK inh: 7%

Results for CC(=O)OC[C@H]1O[C@@H](n2ncc(=O)[nH]c2=O)[C@H](OC(C)=O)[C@@H]1OC(C)=O ?
WRN inhibitor: 4%; FEN1 inh: 18%; Pol eta inh: -6%; POLI inh: 10%; Pol beta inh: 3%; POLK inh: -22%

Results for O=C(O)CCC/C=C\C[C@@H]1[C@@H](/C=C/[C@H](O)C2Cc3ccccc3C2)[C@@H](F)C[C@@H]1O ?
POLK inh: -1%[60.1 µM]

Results for CCOc1cc(CNC(=O)c2ccc(NC(=O)c3nsc4ccccc34)cc2)ccc1OC ?
FEN1 inh: 2%; Pol eta inh: 11%; POLI inh: -8%; Pol beta inh: -17%; POLK inh: 2%[60.1 µM]

Results for O=C1c2cccc3cccc(c23)C(=O)C1(O)O ?
WRN inhibitor: 20µM*; FEN1 inh: 1µM*; Pol eta inh: -23%; POLI inh: 112%; POLK inh: -6%

What do the screens show for `CCOc1ccc(CCNC(=O)c2cc3c(s2)-c2ccccc2OC3)cc1OCC`?
FEN1 inh: -13%; Pol eta inh: -9%; POLI inh: inconclusive; Pol beta inh: 32µM*; POLK inh: -3%

What do the screens show for `CCOc1ccc(N=C2NC(=O)/C(=C/C(=O)OC)S2)cc1`?
WRN inhibitor: -20%; FEN1 inh: 4%; Pol eta inh: -13%; POLI inh: -6%; Pol beta inh: 58%; POLK inh: -17%
